The source of these data is PubChem BioAssay (NCATS).

Assay [1] can be described thus: Cytotoxicity counterscreen for inhibitors of SARS-CoV-2 cell entry (AID 1645845; calls by dose curve; further: nearly all actives have a fitted effect of over 50% in size; further: potency means the concentration at half of the fitted maximal effect). The following applies: outcome: dose series up to 57.1 µM unless noted. The method in brief: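 Expi293F/hACE2 cells seeded overnight; cpd pin-transferred in DMSO, 1 h preincubation, + media, 48 h 37 C 5% CO2; ATPLite 1step luminescence; normalized to cells and no cells.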
Assay [2] can be described thus: Primary qHTS to identify inhibitors of SARS-CoV-2 cell entry (AID 1645846; calls by dose curve; further: nearly all actives have a fitted effect of over 45% in size; further: potency means the concentration at half of the fitted maximal effect). The note with it: SARS-CoV-2 pseudovirus cell entry assay, luminescence; activity change, negative = inhibition: at 57.1 µM (top of the series) unless noted. Summed up:
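Using luciferase-reporting pseudoviruses carrying Wuhan-Hu-1 spike, the screen tracks entry into stably ACE2-expressing cells over 48 hr. Activity is expressed relative to spike particles versus particles lacking any fusion protein.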
Background: In qHTS, concentration-response curves come from the screen itself.

A short description of assay [3]: Primary qHTS for inhibitors of nuclear receptor binding SET domain protein 2 (NSD2) in an isogenic RCH-ACV NSD2 p.E1099K mutant (9B) (AID 1645876). Further: nearly all actives have a fitted effect of over 70% in size. Further: potency means the concentration at half of the fitted maximal effect.
The nature of assay [4]: Primary qHTS for inhibitors of nuclear receptor binding SET domain protein 2 (NSD2) in an RCH-ACV wild type WT cells (2C) (AID 1645877). Further: nearly all actives have a fitted effect of over 70% in size. Further: potency means the concentration at half of the fitted maximal effect.
Assay [5] addresses Phospholipid hydroperoxide glutathione peroxidase GPX4 (Homo sapiens) (UniProt P36969). As to the kind of experiment: Primary qHTS Assay for Inhibitors of Recombinant Selenoprotein Glutathione Peroxidase 4 (GPX4) (AID 1845192). Further: nearly all actives have a fitted effect of over 65% in size. Further: potency means the concentration at half of the fitted maximal effect. On activity change, negative = inhibition: on the % scale 0 is the no-effect control and ±100 the full control effect. The method in brief:
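GR-coupled readout: 100 nM GR, 1 mM GSH, 0.5 mM NADPH; NADPH fluorescence (ex 340/em 450 nm) read at t=0 and after 15 min RT. GPX4 200 nM, preincubated 30 min with compound; substrate 0.5 mM CHP.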

The nature of assay [6]: qHTS assay to identify inhibitors of the type 1 interferon - major histocompatibility complex class I in skeletal muscle: Counter screen cell viability and HiBit confirmation (AID 1347412). Further: potency means the concentration at half of the fitted maximal effect. On activity change, negative = inhibition: on the % scale 0 is the no-effect control and ±100 the full control effect. On all read-outs here: nearly all actives have a fitted effect of over 60% in size. The note with it: iHSKM muscle cells + IFN-b, HiBiT or CellTiter-Glo, 24 h; for activity change, negative = inhibition: at 45.9 µM (top of the series). The method in brief:
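Human myoblast knock-in line, 4.0 ng/ml IFN-beta stimulation, 24 h compound treatment. Endpoints: HiBiT lytic luminescence (HLA-B level) and CellTiter Glo (ATP). Dosing 12 concentrations, 3-fold steps, 46 uM highest final.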

Assay [7] is described as follows: qHTS for differential inhibitors of proliferation of Plasmodium falciparum line 7G8 (AID 1815).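 Further: parasite growth measured after three days of incubation.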 Further: potency means the concentration at half of the fitted maximal effect.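 On activity change, negative = inhibition: plate controls were vehicle wells for no effect and reference inhibitor wells for full effect.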
Assay [8] is described as follows: qHTS for differential inhibitors of proliferation of Plasmodium falciparum line GB4 (AID 1816).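 Further: parasite growth measured after 72 h incubation.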 Further: potency means the concentration at half of the fitted maximal effect.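 On activity change, negative = inhibition: 0% = vehicle DMSO and -100% = reference inhibitor.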 The note with it: Potency: Plasmodium falciparum GB4 proliferation inhibition.
The nature of assay [9]: qHTS for differential inhibitors of proliferation of Plasmodium falciparum line Dd2 (AID 1882). Further: nearly all actives have a fitted effect of over 65% in size. Further: potency means the concentration at half of the fitted maximal effect.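 On activity change, negative = inhibition: plate controls were DMSO vehicle for no effect and 0.29 µM artemisinin for full effect.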 The following applies: Potency: Plasmodium falciparum Dd2 proliferation inhibition. The method in brief:
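Dd2-infected erythrocytes (0.3% parasitemia, 2.5% hematocrit final) incubated with compound 72 h at 37 C, 5% CO2; lysed with saponin/Triton buffer containing SYBR Green I, incubated overnight in the dark, then read by fluorescence (485/535 nm). Normalized to 0.29 uM artemisinin and DMSO.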

Assay [10] concerns the target Glucocorticoid receptor (Homo sapiens) (UniProt P04150). As to the kind of experiment: GR-GFP Redistribution (AID 450;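 active means compounds whose dose series gives a full or clear partial fitted curve of increased nuclear translocation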; further: potency means the concentration at half of the fitted maximal effect). The note with it: U2OS GR-GFP nuclear translocation, laser cytometry, 2 h.
Assay [11] in a line: qHTS Assay for Modulators of Human Peripheral Myelin Protein 22 (PMP22) Expression/Activity (AID 1967; active means well fitted curve in the direction sought with a large enough effect in the signal ratio; the % refers to the signal ratio;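 further: 0% = untreated cells and 100% end not stated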). Summed up:
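Engineered MSC80 cells, Pmp22-promoter green and EF-alpha red luciferase reporters; 24h compound treatment at 37 °C. Concentration-response fits on green, red and ratio signals, each overlap-corrected, with %Activity normalized to untreated wells.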

Results filed as inconclusive are left out. A structure can be active in one record and inactive in another. Activity calls are given as the source filed them. Unless noted, the call rests on the fitted dose curve; in most records, active means well fitted curve in the direction sought with a large enough effect; inconclusive means small, poorly fitted or top-dose-only effect, or another doubt; inactive means no such curve, though single readings can be large; an effect the other way counts as inactive or inconclusive.

Sequence of Phospholipid hydroperoxide glutathione peroxidase GPX4 (Homo sapiens) (P36969 whole entry, looked up): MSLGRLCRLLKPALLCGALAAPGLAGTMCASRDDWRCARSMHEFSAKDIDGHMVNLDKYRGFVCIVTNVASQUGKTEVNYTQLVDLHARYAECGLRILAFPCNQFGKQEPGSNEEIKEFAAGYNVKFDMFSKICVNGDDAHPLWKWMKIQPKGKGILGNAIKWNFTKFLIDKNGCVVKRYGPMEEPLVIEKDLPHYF
Sequence of Glucocorticoid receptor (Homo sapiens) (P04150 whole entry, looked up): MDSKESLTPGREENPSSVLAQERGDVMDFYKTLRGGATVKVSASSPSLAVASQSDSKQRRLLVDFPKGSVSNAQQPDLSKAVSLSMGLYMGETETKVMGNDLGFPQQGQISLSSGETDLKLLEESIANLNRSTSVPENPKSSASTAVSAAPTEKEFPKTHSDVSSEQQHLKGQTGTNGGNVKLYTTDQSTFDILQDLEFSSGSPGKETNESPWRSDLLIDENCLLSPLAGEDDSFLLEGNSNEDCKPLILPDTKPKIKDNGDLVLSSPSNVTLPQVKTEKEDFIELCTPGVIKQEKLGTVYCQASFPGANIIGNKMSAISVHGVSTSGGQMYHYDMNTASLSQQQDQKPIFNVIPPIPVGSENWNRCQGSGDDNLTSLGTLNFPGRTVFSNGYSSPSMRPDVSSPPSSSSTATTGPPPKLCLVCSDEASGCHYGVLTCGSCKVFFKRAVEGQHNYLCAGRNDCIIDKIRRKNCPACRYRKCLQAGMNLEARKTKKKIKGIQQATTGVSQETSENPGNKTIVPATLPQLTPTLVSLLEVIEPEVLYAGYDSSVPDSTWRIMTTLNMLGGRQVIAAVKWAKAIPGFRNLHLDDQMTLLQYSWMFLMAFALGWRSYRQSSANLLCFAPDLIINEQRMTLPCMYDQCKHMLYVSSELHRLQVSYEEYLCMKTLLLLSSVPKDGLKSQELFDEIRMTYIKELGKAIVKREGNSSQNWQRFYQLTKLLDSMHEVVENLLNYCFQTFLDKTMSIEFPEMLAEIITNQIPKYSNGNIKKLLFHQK

As for `C/C=C(\C)C(=O)N[C@@H](c1ccccc1)[C@@H](O)C(=O)O[C@H]1C[C@@]2(O)[C@@H](OC(=O)c3ccccc3)[C@@H]3[C@]4(OC(C)=O)CO[C@@H]4C[C@H](O)[C@@]3(C)C(=O)[C@H](OC(C)=O)C(=C1C)C2(C)C`, the Potency result in [1] and in [5] was “inactive” throughout. Also, the activity change, negative = inhibition in assay [2] was -81.8%. Moreover, the Potency in [3] and in [4] was 26.3 nM (active) throughout.

For `O=C(O)CNC(=O)C1C(=O)N(C2CCCCC2)C(=O)N(C2CCCCC2)C1=O`, the Potency entry in assay [1] and in [3] was “inactive” throughout.

Consider `COc1cc2cc(c1Cl)N(C)C(=O)C[C@H](OC(=O)C(C)C)[C@]1(C)O[C@@H]1[C@H](C)[C@@H]1C[C@@](O)(NC(=O)O1)[C@H](OC)/C=C/C=C(\C)C2`, for which the activity change, negative = inhibition in [2] is -80.9%. Also, the Potency entry in assay [3] and in [4] was “inactive” in each case.

For `Cn1c(COP(=O)(NCCBr)NCCBr)cnc1[N+](=O)[O-]`, the Potency entry in assay [1] and in assay [5] was “inactive” each time. Moreover, the activity change, negative = inhibition in assay [2] was -15%. Moreover, the Potency in [4] was 18600 nM (active).

With `CO/C1=C/C(C)=C\[C@@H](C)[C@@H](O)[C@@H](C)C/C(C)=C\C=C/[C@H](OC)[C@@H]([C@@H](C)[C@@H](O)[C@H](C)[C@@]2(O)C[C@@H](O)[C@H](C)[C@@H](C(C)C)O2)OC1=O`, the Potency is 1580 nM (active) in assay [1], 1580 nM (active) in assay [2], 49.4 nM (active) in [3] and 39.3 nM (active) in assay [4].

On to `CO[C@H]1CCC(O[C@H]2C[C@H]([C@]3(C)CC[C@]4(C[C@H](O)[C@@H](C)[C@@H]([C@@H](C)/C=C(\C)C(=O)[C@H](C)C[C@H](C)C(=O)O)O4)O3)O[C@]3(O[C@@H]([C@H]4O[C@@](O)(CO)[C@H](C)C[C@@H]4C)C[C@@H]3C)[C@@H]2C)O[C@@H]1C` (stereo partly specified), for which the Potency result in [1] and in [5] was “inactive” each time. For the same compound, the values for the Potency in assay [3], in [6] (HiBiT) and in assay [6] (Viability) were 209 nM (active), 12500 nM (active) and 14000 nM (active), respectively.

In the case of `CC(=O)OC[C@H]1O[C@@H]([S-])[C@H](OC(C)=O)[C@@H](OC(C)=O)[C@@H]1OC(C)=O.CC[PH+](CC)CC.[Au]`, the Potency in assay [1] is 3160 nM (active); in assay [2] it was 1260 nM (active); in assay [3] it was 742 nM (active); in [4], 742 nM (active); in assay [6] (HiBiT), 1110 nM (active). In addition, in assay [5], the Potency entry was “inactive”.

Turning to `CCCCCCC(C)(C)c1cc(O)c2c(c1)OC(C)(C)C1CC=C(CO)C[C@H]21` (stereo partly specified), the Potency entry in [1], in [3] and in assay [4] was “inactive” in each case. Further, in [2], the activity change, negative = inhibition is -8.86%. For the same compound, the Potency in assay [6] (Viability) was 35200 nM (active).

Turning to `C[C@]12COC(=O)C[C@@H]1CC[C@@H]1[C@@H]2CC[C@@]2(C)[C@H]1CC[C@]2(C)O`, the Potency result in assay [1] and in [5] was “inactive” throughout. In addition, the activity change, negative = inhibition in assay [2] is -8.16%.

For the compound `C=C(C)[C@@H]1CCC(C)=C[C@H]1c1c(O)cc(CCCCC)cc1O`, the Potency in assay [3] is 18600 nM (active); in assay [4], 20900 nM (active); in assay [5] it was 17800 nM (active). Also, the activity change, negative = inhibition in assay [6] (Viability) is 5.14% (inactive).

For the compound `Cc1c(N)nc([C@H](CC(N)=O)NC[C@@H](N)C(N)=O)nc1C(=O)N[C@H](C(=O)N[C@@H](C)[C@H](O)[C@@H](C)C(=O)N[C@@H](C(=O)NCCc1nc(-c2nc(C(=O)NCCC[S+](C)C)cs2)cs1)[C@@H](C)O)C(O[C@H]1O[C@H](CO)[C@H](O)[C@@H](O)[C@H]1O[C@H]1O[C@H](CO)[C@@H](O)[C@H](OC(N)=O)[C@@H]1O)c1cnc[nH]1` (stereo partly specified), the Potency result in assay [1], in assay [3] and in assay [5] was “inactive” in each case. Also, in [2], the Potency is 1120 nM (active). Besides, in assay [2], the activity change, negative = inhibition is -97.2%.

In the case of `CCCN(CCC)[C@@H]1CCc2c(F)ccc(O)c2C1`, the Potency is 1120 nM (active) in assay [7], 355 nM (active) in assay [8] and 1410 nM (active) in [9].

With `COc1cc(C=C(C#N)C#N)cc(O)c1O`, the Potency in assay [10] is > 46000 nM (inactive); in assay [8] it was 12600 nM (active).

As for `C=CCN1CC[C@@]2(C)c3cc(O)ccc3CC1[C@@H]2C`, the Potency was 7940 nM (active) in [7] and 12600 nM (active) in assay [8]. Moreover, the compound was classed as inactive in assay [11].

With `C#CCN(C)C(C)Cc1ccccc1` (stereo unspecified), the Potency in [10] is > 20600 nM (inactive). The Potency entry in assay [7], in [8] and in assay [9] was “inactive” in each case. In [11], the compound was called inactive.

Turning to `C[N+]1(C)C2CC(OC(=O)C(CO)c3ccccc3)CC1C1OC12` (stereo unspecified), the Potency entry in [7], in assay [8] and in [9] was “inactive” each time. Besides, in assay [11], the compound was called inactive.

As to `CCC(CO)NC(=O)[C@@H]1C=C2c3cccc4[nH]cc(c34)C[C@H]2N(C)C1` (stereo partly specified), the Potency in [7] is 10000 nM (active).

Take `NCC#Cc1ccccc1`: in [10], the Potency was > 46000 nM (inactive). Besides, the Potency entry in assay [8] and in assay [9] was “inactive” throughout.

On to `C[C@]12CC[C@H]3[C@@H](CCC4C[C@H](O)CC[C@@]43C)[C@@H]1CC[C@@H]2O` (stereo partly specified), for which the Potency result in assay [7], in assay [8] and in [9] was “inactive” each time. Also, in [11], the result was inactive.

In the case of `Oc1ccc2c3c1O[C@H]1[C@@H](O)CC[C@@]4(O)C(C2)N(CC2CCC2)CCC314` (stereo partly specified), the Potency entry in assay [7] and in assay [9] was “inactive” in each case. For the same compound, the compound was called inactive in [11].

As to `N#CC(=Cc1ccc(O)c(O)c1)C(N)=S`, the Potency entry in assay [9] is “inactive”.

For `Nc1ncnc2c1ncn2[C@@H]1O[C@H](COP(=O)(O)CP(=O)(O)OP(=O)(O)O)[C@H](O)[C@H]1O`, the Potency entry in assay [7], in [8] and in [9] was “inactive” throughout. The outcome in [11] was inactive.

In the case of `CCCN(CCC)C(=O)Cc1c(-c2ccc(Cl)cc2)nc2c(Cl)cc(Cl)cn12`, the Potency in [10] is > 46000 nM (inactive). The call in [11] was inactive.

On to `C/C1=C/C[C@@H](/C(C)=C/c2csc(C)n2)OC(=O)C[C@H](O)C(C)(C)C(=O)[C@H](C)[C@@H](O)[C@@H](C)CCC1`, for which, in [1], the Potency entry was “inactive”. Further, the activity change, negative = inhibition is -64.3% in [2] and -15.3% (inactive) in assay [6] (Viability). The Potency was 52.5 nM (active) in assay [3] and 41.7 nM (active) in assay [4].

Regarding `CCNC(=O)[C@H]1O[C@@H](n2cnc3c(N)ncnc32)[C@H](O)[C@H]1O`, the Potency entry in assay [7], in assay [8] and in assay [9] was “inactive” in each case. In assay [11], the compound was classed as inactive.

On to `CCCC[N+]1(C)C2CC(OC(=O)C(CO)c3ccccc3)CC1C1OC12` (stereo unspecified), for which the Potency entry in assay [7], in assay [8] and in [9] was “inactive” throughout.

As to `CCN1C[C@]2(C)CC[C@H](O)[C@@]34[C@@H]5C[C@@H]6[C@@H](OC)C[C@@](O)(C5[C@H]6O)[C@@H](C[C@@H]23)[C@@H]14`, the Potency result in [7] and in [9] was “inactive” each time. Besides, in assay [11], the compound was called inactive.
